Compound activity (PubChem)
Prx2 Sm inh – Schistosoma Mansoni Peroxiredoxins (Prx2). Potency, µM. Schistosoma mansoni peroxiredoxin 2 (Prx2). S. mansoni Prx2 activity coupled to TGR/GSH (TGR is thioredoxin glutathione reductase), NADPH fluorescence loss, qHTS. 65,000 compounds, 0.07% hits
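Enzyme mix: 100 uM NADPH, 25 nM TGR, 700 uM GSH, 50 nM Prx2 in 100 mM phosphate pH 7.4, 10 mM EDTA, 0.01% Tween-20. 15 min RT with compound; NADPH/GSH added, H2O2 starts reaction; NADPH fluorescence read 8 min.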
AmpC inh det – Promiscuous and Specific Inhibitors of AmpC Beta-Lactamase (assay with detergent); P00811; purified AmpC, nitrocefin hydrolysis with detergent; Potency, µM (doses to about 28.7 µM), without a hit: at the top dose activity change, negative = inhibition; 71,000 compounds, 0.09% hits; active = well fitted curve in the direction sought with a large enough effect; inconclusive = small, poorly fitted or top-dose-only effect; also: % is scaled to controls: 0 for no effect and ±100 for the full control effect
Target sequence (P00811 whole entry, looked up): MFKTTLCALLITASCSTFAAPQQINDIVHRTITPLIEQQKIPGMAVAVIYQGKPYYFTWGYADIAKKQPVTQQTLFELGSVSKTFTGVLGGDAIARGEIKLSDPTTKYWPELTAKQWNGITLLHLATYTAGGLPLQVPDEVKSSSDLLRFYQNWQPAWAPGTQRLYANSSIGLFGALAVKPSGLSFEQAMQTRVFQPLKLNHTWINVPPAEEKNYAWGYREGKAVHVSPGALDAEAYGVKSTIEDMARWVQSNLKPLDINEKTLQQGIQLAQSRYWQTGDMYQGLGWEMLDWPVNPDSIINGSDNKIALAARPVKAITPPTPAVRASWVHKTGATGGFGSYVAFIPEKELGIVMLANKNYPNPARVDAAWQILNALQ
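E. coli AmpC (5.3 nM) in 20 mM phosphate pH 7.0 with 0.01% Triton X-100, preincubated 15 min RT with compound; nitrocefin (2 uL of 800 uM stock) hydrolysis followed by 480 nm absorbance every 20 s over 4 min.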
Anthrax LT inh – qHTS Assay for Anthrax Lethal Toxin Internalization; 70,000 compounds, 0.67% hits; Cells, anthrax lethal toxin internalization, FRET ratio (460/530); AID 912, 2007; Potency, µM (highest dose often 40 µM), inactives show top-dose activity change, negative = inhibition, actives largely listed as inhibitors; also: % is scaled to controls: 0 for no effect and ±100 for the full control effect; nearly all actives have a fitted effect of over 50% in size
AmpC inh no det – Promiscuous and Specific Inhibitors of AmpC Beta-Lactamase (assay without detergent). P00811. AmpC nitrocefin hydrolysis, absorbance 480 nm, no detergent. Potency, µM (titrated, usually from 28.7 µM), for the others: top-dose activity change, negative = inhibition. 71,000 compounds, 1.8% hits; also: % of control where 0% means no effect
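Enzyme, pH 7.0 phosphate. Compound titrations were pre-incubated with AmpC for 15 min at room temperature before nitrocefin (stock 800 uM) addition; product formation was recorded at 480 nm every 20 s for 4 min.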
An asterisk follows results filed as active; ? = inconclusive; nt = no result shown; ! = a repeat was not active; [ ] = another dose, or the depositor's remark. The list is not random: actives were taken first. Their share in the collection is about 2.4%. Unless noted, calls follow the shape of the full dose curve. Potency is read from the fitted curve at half-maximal effect.

SMILES | Prx2 Sm inh | AmpC inh det | Anthrax LT inh | AmpC inh no det
CC1=C(O)C(=O)[C@H]2O[C@@H]2C1=O | >57 | 0% | ? | 1%
CC(C)(C)[C@@]1(O)C[C@@H]2OC(=O)C[C@@]23C(=O)O[C@H]2OC(=O)[C@@H](O)[C@]231 | >57 | 0% | -23% | 13%
C=C(C)[C@@H]1CN[C@H](C(=O)O)[C@H]1CC(=O)O | >57 | -1% | 2% | -7%
CCC(c1nnnn1Cc1ccco1)N(CCc1ccccc1)Cc1cc2cc(C)ccc2[nH]c1=O (configuration not stated) | >57 | 1% | -18% | 16%
N/C(=N\O)c1cn([C@@H]2O[C@@H](CO)[C@H](O)[C@@H]2O)c2ncnc(NO)c12 | >57 | -5%[5.75 µM] | -19%[8 µM] | -16%[5.75 µM]
COc1ccccc1N1CCN(c2cc(=O)n(-c3ccc(Cl)cc3)c(=O)[nH]2)CC1 | >57 | 13% | -11% | 2%
CCCCCCCCCCCC1=C(O)C(=O)C=C(O)C1=O | >57 | -14% | ? | 4µM*
NC=O | nt | 9% | 4% | -10%
Cc1ccc2c(c1)N(CC(=O)NCC1COc3ccccc3O1)C(=O)CO2 (configuration not stated) | >57 | 10% | -7% | 49%
COc1ccccc1CNc1nc(-c2ccc3c(c2)OCO3)nc2ccccc12 | >57 | 11% | 13µM* | ?
C=CCCN1C[C@@H]2C[C@H](C1)c1cccc(=O)n1C2 | >57 | 2% | ? | -1%
O=C(O)CCc1c2ccc(=O)c(O)c-2oc2c(O)c(O)ccc12 | >57 | -26%[5.75 µM] | -26%[8 µM] | 2.5µM*
CCCCCCCCCCCCCCCCCCOC[C@@H](COP(=O)([O-])OCC[N+](C)(C)C)OC | >57 | -3% | -7% | 17%
O=C(NCc1ccc2c(c1)OCO2)c1ccc(NS(=O)(=O)c2ccc3c(c2)OCCO3)cc1 | >57 | -2% | -9% | 10µM*
O=C(Cn1c(=O)oc2ccccc21)N1CCN(c2ccc(N3CCOCC3)nn2)CC1 | >57 | 12% | 2% | 2.5µM*[single pt active]
COc1ccccc1N1CCN(Cc2cc(Br)c(O)c3ncccc23)CC1 | >57 | 17% | ? | 2.5µM*[single pt active]
O=C(NCCc1c[nH]c2ccccc12)c1ccc(S(=O)(=O)NCc2ccco2)cc1 | >57 | -4% | -28% | 16µM*
C[C@@H](Cc1ccccc1)Nc1ncnc2c1ncn2[C@@H]1O[C@@H](CO)[C@H](O)[C@@H]1O | >57 | 15% | 11% | 4%
O=c1cc(-c2ccc(O)cc2)oc2cc(O)cc(O)c12 | >57 | 6% | -17% | 4µM*!
O=C(Nc1nc(-c2cccs2)cs1)c1ccc(S(=O)(=O)N2CCCC2)cc1 | >57 | 2% | ? | 13µM*
COc1cc(OC)c(C2=NOC(C(=O)Nc3cc(C)nn3-c3ccccc3)C2)cc1Cl (configuration not stated) | >57 | 0% | ? | 78%
CN1CCN(CCCNC(=O)c2cc3c(-c4ccc(Cl)cc4)nn(C)c3s2)CC1 | >57 | 17% | 6.3µM* | 170%
Cc1noc(NC(=O)Nc2ccccc2F)c1C#N | >57 | -1%[5.75 µM] | 1%[8 µM] | 9%[5.75 µM]
Cc1sc(NC(=O)c2ccco2)nc1-c1ccc2c(c1)CC(C)N2C(=O)C1CC1 (configuration not stated) | >57 | -4% | 10µM* | 78%
CC(C)Oc1ccc(NC(N)=O)cc1 | >57 | -2% | ? | 20%
SMILES | Prx2 Sm inh | AmpC inh det | Anthrax LT inh | AmpC inh no det
CCC(=O)Oc1ccc2c(C)cc(=O)oc2c1C | ? | 3% | ? | -5%
COc1cccc(NC(=O)CSc2nc(N)cc(N)n2)c1 | >57 | -7% | 12% | -3%
Cn1c(C(=O)N2CCN(c3ccccc3F)CC2)cc2c(=O)n(C)c3ccccc3c21 | >57 | 13% | -3% | 4µM*[single pt active]
CC(=O)[C@@H]1CC[C@H]2[C@H]3CC[C@H]4C[C@@H](O)CC[C@]4(C)[C@@H]3CC[C@]12C | >57 | -3% | -19% | 10%
Cc1ccc(CCNC(=O)CC2Oc3ccc(C)cc3NC2=O)cc1 (configuration not stated) | >57 | 12% | 8% | 4µM*[single pt active]
Cn1c(Cn2c(=O)sc3ccccc32)nnc1SCC(=O)N1CCc2ccccc21 | >57 | 12% | -4% | 4µM*[single pt active]
CC(=O)O[C@H]1CC[C@@]2(C)[C@@H](CC[C@@]3(C)[C@H]2C(=O)C=C2[C@H]4C[C@](C)(C(=O)OCCN5CCCCC5)CC[C@]4(C)CC[C@@]23C)C1(C)C | >57 | 3% | ? | 13%
Oc1ccccc1C(Sc1nc2ccccc2s1)Sc1nc2ccccc2s1 | >57 | -8%[5.75 µM] | -4%[8 µM] | -13%[5.75 µM]
COc1cc(OC)c(C(=O)Oc2ccc3c(c2)OCO3)cc1OC | >57 | -2% | ? | 47%
CCCN1CCc2cccc3c2[C@@H]1Cc1ccc(O)c(O)c1-3 | >57 | -1% | -3% | -7%
Cc1cc(CN2CCN(CCC#N)CC2)c(O)c(C2(C)CCCCC2)c1 | >57 | -8% | 13µM* | 14%
C=CCSC1=N/C(=C\c2ccc3c(c2)OCO3)C(=O)S1 | >57 | 3% | 22% | 4µM*
Cc1cccc(NC(=O)NCCN2C(=O)C3C4C=CC(C4)C3C2=O)c1 (configuration not stated) | >57 | 11% | -8% | 4µM*[single pt active]
C=N[C@H](C(=O)N[C@@H]1C(=O)N2[C@@H]1SC(C)(C)[C@@H]2C(=O)O)c1ccccc1 | >57 | 0.16µM* | ? | 0.13µM*
NC(=O)SCC(=O)Nc1cccc(Cl)c1 | nt | 8% | 8% | 7.9µM*
Cc1n[nH]c(C)c1S(=O)(=O)N(CC(=O)N1CCc2ccccc21)c1ccc(C(C)C)cc1 | >57 | 11% | 6% | 4µM*[single pt active]
CCOc1cccc(-c2nnc3sc(COc4ccc(Cl)cc4)nn23)c1 | >57 | -1% | -3% | 7.9µM*
CCCCN(C)C(=O)c1ccc(CS(=O)(=O)c2ccccc2C)o1 | >57 | 12% | -7% | 4µM*[single pt active]
CC(=O)O[C@@H]1[C@H]([N+]2(C)CCCCC2)C[C@@H]2[C@@H]3CC[C@@H]4C[C@@H](OC(C)=O)[C@H]([N+]5(C)CCCCC5)C[C@@]4(C)[C@H]3CC[C@]21C | >57 | -1% | 20% | 6%
CCCCCCCCCCCCC/C=C\[C@H](O)[C@H](N)CO | >57 | -7% | -19% | 18%
N#Cc1c(N)nc(N2CCCC2)c(C#N)c1-c1ccc(Cl)cc1 | >57 | 4% | 1µM* | -16%
N[C@@H](Cc1c[nH]c2cc([N+](=O)[O-])ccc12)C(=O)O | >57 | -1%[5.75 µM] | -16%[8 µM] | -2%[5.75 µM]
O=c1cc(-c2cccc(O)c2)oc2c(O)c(O)ccc12 | >57 | -8% | ? | ?
CCSc1nnc(Cn2c(=O)sc3ccccc32)n1C | >57 | 14% | -6% | 4µM*[single pt active]
COc1ccc(S(=O)(=O)c2c(N)n(Cc3ccco3)c3nc4ccccc4nc23)cc1 | >57 | -1% | ? | 13µM*
Cc1cc(=O)oc2c1ccc1oc(/C(=N/O)c3ccccc3)c(C)c12 | nt | 1% | 10µM* | -11%
CCc1cc(=O)oc2cc(C)cc(O)c12 | >57 | 9% | -3% | 4µM*[single pt active]
COc1ccccc1CNc1nc(-c2cccc(C#N)c2)nc2ccccc12 | >57 | 10% | ? | ?
